Unmarked numbers belong to inactive results. Results filed as inconclusive are left out. Calls of active or inactive are those of the source. Unless noted, the call rests on the fitted dose curve; in most records, active means well fitted curve in the direction sought with a large enough effect; inconclusive means small, poorly fitted or top-dose-only effect, or another doubt; inactive means no such curve, though single readings can be large; an effect the other way counts as inactive or inconclusive.

The record followed here is PubChem BioAssay (NCATS).

In assay [1] the target is T1, Hexokinase-4 (Homo sapiens) + Glucokinase regulatory protein (Homo sapiens) (UniProt P35557+Q14397). Nature of the assay: qHTS assay for inhibitors of recombinant human GCK-GKRP interaction: Diaphorase-coupled assay (AID 743205). A digest of the protocol:
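25 mM Hepes pH 7.6, 5 mM glucose, 0.4 mM ATP, 4 U/ml G6PDH; 10 nM each GST-GCK/FLAG-GKRP. Kinetic fluorescence read, 1/min × 30 min. Normalized: DMSO ± enzyme = max/min.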
A general note: In qHTS, concentration-response curves come from the screen itself.

In assay [2] the target is T1, Hexokinase-4 (Homo sapiens) + Glucokinase regulatory protein (Homo sapiens). Nature of the assay: qHTS assay for inhibitors of recombinant human GCK-GKRP interaction: ADP-Glo assay (AID 743206).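 Further: plate controls were DMSO plus enzyme for no effect and no enzyme for full effect.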 In short, it runs like this: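 Pin-transferred compounds meet a 15 nM GST-GCK/15 nM FLAG-GKRP/2 uM S6P mix (dispense concentrations). ATP is then added to 0.4 mM final with 5 mM glucose, and the reaction runs 60 min at room temperature. ADP is quantified luminescently.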

The target is the same in assay [3]. Nature of the assay: qHTS assay for inhibitors of recombinant human GCK-GKRP interaction: HTRF assay (AID 743207).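 Further: 0% = DMSO with GCK present and -100% = DMSO wells lacking GCK.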 A digest of the protocol:
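5 nM GST-GCK + 5 nM FLAG-GKRP + 2 uM S6P, pH 7.1 buffer (25 mM Hepes, 2 mM MgCl2, 25 mM KCl, 1 mM DTT, Tween/BSA); pin-transferred cpd; anti-FLAG XL665/anti-GST K; 60 min RT; HTRF.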

Assay [4] is described as follows: qHTS Assay for Identifying Gametocytocidal Compounds (AID 743244).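 Further: on the % scale 0 is the no-effect control and ±100 the full control effect; actives lower the fluorescent signal which means gametocytes are killed.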 The following applies: P. falciparum 3D7 stage III-V gametocytes, alamarBlue, 72 h; max response: active compounds read low. In short, it runs like this:
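Using 20,000 stage III–V 3D7 gametocytes per well, compounds were incubated 72 h under 37 °C/5% CO2. Viability was then assessed by 24 h alamarBlue reduction, measured fluorometrically at 525/598 nm.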

The nature of assay [5]: qHTS assay for measurement of the activity of small molecule inhibitors on Zika virus induced Caspase-3 activity in human iPSC derived neural progenitor cells (hNPCs) (AID 1224857). Further: nearly all actives have a fitted effect of over 65% in size. Further: potency means the concentration at half of the fitted maximal effect. In short, it runs like this: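 After overnight (16–20 h) culture at 350 cells/well, hNPCs get compound, then ZIKV 2 FFU/cell one hour later. Six hours on, Caspase-Glo 3/7 is added and luminescence measured.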

Assay [6] can be described thus: qHTS assay for measurement of the activity of small molecule inhibitors on Zika virus induced Caspase-3 activity in human astrocytoma cells (AID 1224859). Further: potency means the concentration at half of the fitted maximal effect. In short, it runs like this: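 Inhibition of Zika-induced caspase-3/7 activity: SNB-19 cells, 1 h compound pretreatment, ZIKV 2 FFU/cell for 6 h at 37 C, Caspase-Glo luminescence read-out.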
Assay [7] is described as follows: Natriuretic polypeptide receptor (hNpr1) antagonism - Pilot counterscreen GloSensor control cell line (AID 1347045; calls by dose curve; further: series mostly up to about 38 µM; on the % scale 0 is the no-effect control and ±100 the full control effect). A digest of the protocol:
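Cells were first seeded and incubated overnight at 37C, then loaded with 2% GloSensor substrate for 2 h. Compounds were added for 30 min at room temperature, followed by a baseline read, 50 uM SNP and a final read after 20 min.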
On the technique in general: The purpose of a counterscreen is to sort out artefacts and off-target activity.

In assay [8] the target is Atrial natriuretic peptide receptor 2 (Homo sapiens) (UniProt P20594). Nature of the assay: Natriuretic polypeptide receptor (hNpr2) antagonism - Pilot subtype selectivity assay (AID 1347050; calls by dose curve; further: potency means the concentration at half of the fitted maximal effect). A digest of the protocol: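 Antagonist mode: compounds (LOPAC1280, seven 1:5 dilutions) added 30 min before 1 nM hNppC stimulation of hNpr2-HEK293 cGMP-sensor cells; luminescence read before and 20 min after agonist at ambient temperature.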
Chain of Atrial natriuretic peptide receptor 2 (Homo sapiens) (P20594 whole entry, looked up): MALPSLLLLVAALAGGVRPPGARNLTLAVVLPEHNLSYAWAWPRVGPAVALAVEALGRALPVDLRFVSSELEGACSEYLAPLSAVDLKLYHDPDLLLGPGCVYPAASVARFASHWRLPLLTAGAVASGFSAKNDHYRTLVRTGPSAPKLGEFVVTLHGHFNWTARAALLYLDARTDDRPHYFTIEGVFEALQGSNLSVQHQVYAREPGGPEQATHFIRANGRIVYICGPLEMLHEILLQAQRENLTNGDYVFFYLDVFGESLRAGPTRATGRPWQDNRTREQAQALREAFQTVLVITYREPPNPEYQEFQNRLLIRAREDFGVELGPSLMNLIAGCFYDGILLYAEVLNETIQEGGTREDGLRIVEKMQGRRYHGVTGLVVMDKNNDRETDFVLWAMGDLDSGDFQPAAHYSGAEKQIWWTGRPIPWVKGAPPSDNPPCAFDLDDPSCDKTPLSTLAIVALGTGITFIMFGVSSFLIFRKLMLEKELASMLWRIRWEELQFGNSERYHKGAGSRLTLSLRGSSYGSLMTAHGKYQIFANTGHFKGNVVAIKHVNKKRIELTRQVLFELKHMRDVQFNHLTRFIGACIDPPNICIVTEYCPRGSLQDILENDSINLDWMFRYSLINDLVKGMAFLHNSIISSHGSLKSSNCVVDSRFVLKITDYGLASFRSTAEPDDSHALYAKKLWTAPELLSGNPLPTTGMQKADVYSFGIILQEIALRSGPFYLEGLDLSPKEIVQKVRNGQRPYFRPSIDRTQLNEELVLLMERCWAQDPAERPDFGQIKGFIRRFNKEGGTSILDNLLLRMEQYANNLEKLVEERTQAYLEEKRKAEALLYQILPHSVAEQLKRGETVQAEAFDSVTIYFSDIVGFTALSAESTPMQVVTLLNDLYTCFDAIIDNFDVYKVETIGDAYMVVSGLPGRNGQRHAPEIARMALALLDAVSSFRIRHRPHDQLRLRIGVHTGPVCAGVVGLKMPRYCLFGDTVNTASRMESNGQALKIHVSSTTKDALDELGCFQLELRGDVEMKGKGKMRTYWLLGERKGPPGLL

Assay [9] concerns the target Atrial natriuretic peptide receptor 1 (Homo sapiens) (UniProt P16066). Kind of assay: Natriuretic polypeptide receptor (hNpr1) antagonism - Pilot screen (AID 1347049; calls by dose curve;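 further: HEK293 cells with hNpr1 and GloSensor cGMP luciferase stimulated by 0.1 nM hNppA; agonist-evoked cGMP luminescence read 20 min after hNppA addition; series mostly up to about 58 µM; on the % scale 0 is the no-effect control and ±100 the full control effect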). In short, it runs like this:
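Receptor antagonism read as cGMP-dependent luminescence in hNpr1/pGS-40F HEK293 cells: pre-read after 30 min compound exposure, post-read 20 min after hNppA agonist at 0.1 nM final, all at room temperature, protected from light; A-71915 titration as control.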

Assay [10] can be described thus: qHTS assay for cell viability of HEK293 cells (AID 743288). Further: on the % scale 0 is the no-effect control and ±100 the full control effect; nearly all actives have a fitted effect of over 50% in size. The following applies: ATP luminescence (CellTiter-Glo), 18 h; max response: active compounds read low. A digest of the protocol:
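Viable-cell counts were inferred from luciferase-based ATP content in HEK293 cells seeded at 2,000/well, pre-incubated ≥5 h, then dosed with DMSO-solubilised compounds for 18 h at 37 C.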

The nature of assay [11]: qHTS assay for cell viability of the p53RE-bla HCT-116 cell line (AID 743292). Further: on the % scale 0 is the no-effect control and ±100 the full control effect; nearly all actives have a fitted effect of over 55% in size. In short, it runs like this:
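Quantitative high-throughput format: compounds in DMSO were pinned onto p53RE-bla HCT-116 cells (4,000/well) and incubated 16 h at 37 C. Total intracellular ATP, read by CellTiter-Glo luminescence, reflects viable cell number.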

Chain of Atrial natriuretic peptide receptor 1 (Homo sapiens) (P16066 whole entry, looked up): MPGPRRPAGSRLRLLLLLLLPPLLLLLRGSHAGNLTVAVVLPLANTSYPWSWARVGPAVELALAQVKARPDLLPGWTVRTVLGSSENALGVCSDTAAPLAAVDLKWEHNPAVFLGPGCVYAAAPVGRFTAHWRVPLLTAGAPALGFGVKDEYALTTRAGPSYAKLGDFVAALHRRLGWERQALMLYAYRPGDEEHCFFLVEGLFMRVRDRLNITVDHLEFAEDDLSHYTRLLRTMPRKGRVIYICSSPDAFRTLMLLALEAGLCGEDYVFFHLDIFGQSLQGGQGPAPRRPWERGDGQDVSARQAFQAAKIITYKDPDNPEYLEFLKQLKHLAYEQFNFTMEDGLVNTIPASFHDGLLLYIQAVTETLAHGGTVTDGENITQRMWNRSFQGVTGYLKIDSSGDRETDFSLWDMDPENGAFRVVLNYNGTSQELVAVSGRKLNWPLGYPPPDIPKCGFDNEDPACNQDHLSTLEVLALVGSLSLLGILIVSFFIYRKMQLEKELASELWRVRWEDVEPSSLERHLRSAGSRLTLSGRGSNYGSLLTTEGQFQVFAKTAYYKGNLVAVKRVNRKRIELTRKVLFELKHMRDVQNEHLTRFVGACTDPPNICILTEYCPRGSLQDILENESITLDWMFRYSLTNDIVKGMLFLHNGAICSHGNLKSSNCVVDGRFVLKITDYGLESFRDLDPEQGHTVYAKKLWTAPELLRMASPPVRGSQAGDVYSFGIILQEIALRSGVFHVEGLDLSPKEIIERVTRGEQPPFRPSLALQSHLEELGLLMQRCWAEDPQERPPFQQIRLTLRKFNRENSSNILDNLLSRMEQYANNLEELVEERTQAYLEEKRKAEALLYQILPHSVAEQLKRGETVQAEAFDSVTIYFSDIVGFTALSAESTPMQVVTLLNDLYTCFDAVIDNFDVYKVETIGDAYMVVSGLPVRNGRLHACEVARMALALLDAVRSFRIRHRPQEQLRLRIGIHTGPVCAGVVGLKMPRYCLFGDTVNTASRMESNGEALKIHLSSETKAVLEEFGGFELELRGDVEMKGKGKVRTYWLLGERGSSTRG
T1 sequence (P35557 whole entry, looked up): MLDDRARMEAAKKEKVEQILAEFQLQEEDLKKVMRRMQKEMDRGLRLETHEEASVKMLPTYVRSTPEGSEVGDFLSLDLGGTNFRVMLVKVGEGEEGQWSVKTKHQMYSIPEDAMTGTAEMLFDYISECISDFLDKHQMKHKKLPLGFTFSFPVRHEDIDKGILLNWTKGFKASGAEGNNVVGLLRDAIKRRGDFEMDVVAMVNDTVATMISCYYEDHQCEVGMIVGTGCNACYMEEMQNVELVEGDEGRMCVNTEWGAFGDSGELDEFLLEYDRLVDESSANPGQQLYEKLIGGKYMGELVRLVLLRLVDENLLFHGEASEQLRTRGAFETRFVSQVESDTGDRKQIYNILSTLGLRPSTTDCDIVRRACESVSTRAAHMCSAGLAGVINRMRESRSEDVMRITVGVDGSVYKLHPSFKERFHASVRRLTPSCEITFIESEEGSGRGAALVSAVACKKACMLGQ
T1 sequence (Q14397 whole entry, looked up): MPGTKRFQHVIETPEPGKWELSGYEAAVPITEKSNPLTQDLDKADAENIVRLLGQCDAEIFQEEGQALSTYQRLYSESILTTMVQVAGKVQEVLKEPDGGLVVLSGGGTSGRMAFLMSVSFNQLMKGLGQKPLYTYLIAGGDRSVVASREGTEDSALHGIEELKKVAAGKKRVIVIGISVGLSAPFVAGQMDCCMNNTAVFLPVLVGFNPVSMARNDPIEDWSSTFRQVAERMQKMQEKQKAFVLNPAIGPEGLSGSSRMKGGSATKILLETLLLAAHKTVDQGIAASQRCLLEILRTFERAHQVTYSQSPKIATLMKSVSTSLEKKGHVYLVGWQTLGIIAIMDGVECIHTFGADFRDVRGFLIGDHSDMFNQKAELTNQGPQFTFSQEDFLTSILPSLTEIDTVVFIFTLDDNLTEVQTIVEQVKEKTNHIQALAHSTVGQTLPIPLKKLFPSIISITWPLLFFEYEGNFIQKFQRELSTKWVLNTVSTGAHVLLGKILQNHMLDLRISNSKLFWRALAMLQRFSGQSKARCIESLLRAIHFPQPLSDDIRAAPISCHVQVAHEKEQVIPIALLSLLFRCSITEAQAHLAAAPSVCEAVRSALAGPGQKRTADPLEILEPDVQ

In the case of `CNC(=O)c1cc2c(cn1)[nH]c1ccccc12`, the Potency result in assay [1], in [2], in assay [3], in assay [5], in [6] and in assay [7] was “inactive” in each case. In addition, in assay [8], the Potency entry was “inactive”. Moreover, the max response in [4] was 10.2%.
As to `Clc1nccc2c1ccc1ccccc12`, the Potency result in assay [1], in assay [2], in [3], in [5], in assay [6] and in [7] was “inactive” in each case. The max response in [4] was 7.1%.
On to `COc1ccc(NC(=O)c2ccc(-c3ccc(-c4noc(C)n4)cc3C)cc2)cc1N1CCN(C)CC1`, for which the Potency entry in assay [1], in assay [2], in [3], in [5], in [6] and in assay [7] was “inactive” throughout. For the same molecule, the Potency result in [8] was “inactive”.
For `COc1ccc(CCn2nnnc2C2(c3ccc(C)cc3)CC2)cc1`, the Potency result in assay [1], in [2], in [3], in [5], in [6] and in [7] was “inactive” throughout. For the same molecule, the Potency entry in assay [8] is “inactive”. For the same molecule, the max response in assay [4] was 13.1%.
On to `N#C/C(=C\c1ccc(O)c(O)c1)C(=O)NCCc1ccccc1`, for which the Potency entry in assay [1], in [2], in [3], in assay [5], in assay [6] and in assay [7] was “inactive” in each case. Further, the Potency entry in [8] was “inactive”. Besides, the max response in assay [4] is 5.86%.
Take `O=C(O)C1CCNCC1`: the Potency entry in assay [1], in [2], in assay [3], in assay [5], in assay [6] and in assay [7] was “inactive” in each case. In assay [8], the Potency result was “inactive”. In assay [4], the max response is 10.6%.
For `COc1ccc(CCN(C)CCc2ccc(OC)c(OC)c2)cc1OC`, the Potency result in assay [1], in assay [2], in assay [3], in assay [5], in assay [6] and in assay [7] was “inactive” in each case. For the same molecule, in assay [8], the Potency result is “inactive”. Besides, the max response in assay [4] was 12.4%.
As for `CCC1(O)CC2CN(CCc3c([nH]c4ccccc34)[C@@](C(=O)OC)(c3cc4c(cc3OC)N(C)C3[C@]45CCN4CC=C[C@@](CC)([C@@H](OC(C)=O)[C@]3(O)C(=O)OC)[C@H]45)C2)C1` (stereo partly specified), the Potency result in assay [1], in assay [2], in assay [5], in [6], in assay [9] and in [8] was “inactive” throughout.
Turning to `CN1CC(O)C(O)C(O)C1CO` (stereo unspecified), the Potency entry in assay [1], in assay [2], in assay [3], in assay [5], in assay [6] and in [8] was “inactive” in each case. Besides, in assay [4], the max response was 11.6%.
Take `NC(N)=[N+]1CCc2ccccc2C1`: the Potency entry in assay [1], in assay [2], in assay [3], in [5], in assay [6] and in assay [9] was “inactive” throughout. Moreover, the Potency entry in assay [8] is “inactive”. Further, in assay [4], the max response was -3.89%.
Take `NCC(O)C1CCCCCCC1` (stereo unspecified): the Potency entry in assay [1], in assay [2], in assay [3], in [5], in assay [6] and in [9] was “inactive” throughout. Besides, in [8], the Potency result was “inactive”.
Take `O=c1onc2cnc3ccccc3n12`: the Potency result in [1], in assay [2], in [3], in assay [5], in [6] and in assay [9] was “inactive” in each case. Further, the Potency result in assay [8] is “inactive”.
As for `[Li+]`, the Potency entry in [1], in assay [2], in assay [3], in assay [5], in assay [6] and in assay [7] was “inactive” throughout. Moreover, the max response in [4] is 24.7%.
Regarding `N[C@@H](Cc1ccc(O)c(I)c1)C(=O)O`, the Potency entry in assay [1], in [2], in [3], in assay [5], in assay [6] and in assay [9] was “inactive” each time. In [8], the Potency entry was “inactive”. Further, the max response in assay [4] is 31.3%.
For the molecule `CCCCCCCC/C=C\CCCCCCCC(=O)NCCc1ccc(O)c(O)c1`, the Potency result in assay [1], in assay [2], in assay [3], in assay [5], in assay [6] and in assay [7] was “inactive” each time. Also, in assay [4], the max response was 7.46%.
Take `CC1=C(/C=C/C(C)=C/C=C/C(C)=C\C(=O)O)C(C)(C)CCC1`: the Potency result in assay [1], in assay [2], in assay [3], in assay [11], in assay [5] and in assay [6] was “inactive” in each case. Also, the Potency result in [9] was “inactive”. Further, the max response was 17.8% in assay [4] and 0.628% in [10].
For `Nc1ccc(-c2ccc3ccccc3n2)cc1`, the Potency result in [1], in assay [2] and in [3] was “inactive” in each case. Besides, the max response in assay [4] is 11.1%. The results for the Potency in assay [5], in assay [6] and in assay [8] were 7.08 µM (active), 7.08 µM (active) and 16.5 µM (active), respectively.
With `CNCCNS(=O)(=O)c1cccc2cnccc12`, the Potency result in [1], in assay [2], in [3], in assay [5], in assay [6] and in assay [9] was “inactive” in each case. Also, the Potency result in assay [8] is “inactive”.
In the case of `CN(C)CCCc1cc(C(=O)Nc2ccc(-c3ccncc3)cc2)ccc1O`, the Potency result in assay [1], in assay [2], in [3], in [5], in assay [6] and in assay [9] was “inactive” throughout. In addition, the Potency result in assay [8] is “inactive”.
